Measured values: PubChem BioAssay (NCI)
About 79,000 compounds went through this panel and 15% of them were active in at least one assay; those are over-represented in the sample as a whole. Activity calls are given as the source filed them. Cut-off read from the data, not from the text of the source: active = growth inhibition above about 70%; inactive = the rest.

Key:
[1] = NCI Yeast Anticancer Drug Screen. Data for the rad52 strain (AID 147);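 note: 0% = growth of vehicle-treated control cultures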; details: S. cerevisiae rad52 mutant growth inhibition, stronger effect = higher value
Summary of the method: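 The repair-mutant yeast strain was incubated with compounds, then growth was read and inhibition derived relative to vehicle.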

[2] = NCI Yeast Anticancer Drug Screen. Data for the wt1 strain (AID 149);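 note: 0% = growth of vehicle-treated wt1 cultures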; details: S. cerevisiae wt1 strain (SPY 50644) growth inhibition, stronger effect = higher value
Summary of the method: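 Yeast wt1 strain exposed to compounds; growth inhibition measured relative to vehicle-treated controls.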

[3] = NCI Yeast Anticancer Drug Screen. Data for the rad50EPP+ strain (AID 151);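 note: 0% = growth of vehicle-treated control cultures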; details: S. cerevisiae rad50 mutant strain, stronger effect = higher value
Summary of the method: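 Vehicle-normalised growth inhibition; rad50EPP+ yeast strain, altered in DNA damage repair, compound-treated.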

[4] = NCI Yeast Anticancer Drug Screen. Data for the rad50 strain (AID 155);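 note: 0% = growth of vehicle-only cultures of the same strain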; details: S. cerevisiae rad50 strain growth inhibition, stronger effect = higher value
Summary of the method: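 Yeast carrying a defined DNA repair defect were exposed to test compounds, and growth was compared with vehicle-treated controls to give percent inhibition.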

[5] = NCI Yeast Anticancer Drug Screen. Data for the mec2-1 strain (AID 157); details: S. cerevisiae mec2-1 strain, stronger effect = higher value
Summary of the method: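 Mutant yeast (mec2-1) grown with compound; growth inhibition relative to vehicle control reported.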

[6] = NCI Yeast Anticancer Drug Screen. Data for the rad14 strain (AID 159);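 note: 0% = growth of vehicle-treated control cultures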; details: S. cerevisiae rad14 strain growth inhibition, stronger effect = higher value
Summary of the method: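 Yeast cells carrying a defined DNA-repair defect were exposed to compounds, and growth inhibition was calculated relative to vehicle-treated control cultures.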

[7] = NCI Yeast Anticancer Drug Screen. Data for the sgs1 mgt1 strain (AID 161);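 note: 0% = growth of cultures given vehicle only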; details: S. cerevisiae sgs1 mgt1 strain, stronger effect = higher value
Summary of the method: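 Yeast cells carrying a defined DNA-repair defect were exposed to test compounds. Growth inhibition was measured relative to vehicle-treated controls.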

[8] = NCI Yeast Anticancer Drug Screen. Data for the CLN2oe strain (AID 163);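 note: 0% = growth of vehicle-only control cultures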; details: S. cerevisiae CLN2oe strain, stronger effect = higher value
Summary of the method: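 Compounds are applied to yeast harbouring a defined cell-cycle control change; reduced growth compared with vehicle-treated controls gives the value.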

[9] = NCI Yeast Anticancer Drug Screen. Data for the cln2 rad14 strain (AID 165);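 note: 0% = growth equal to vehicle treated cultures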; details: S. cerevisiae cln2 rad14 strain, stronger effect = higher value
Summary of the method: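 Readout is yeast growth inhibition versus vehicle-treated controls, using a strain with cln2 and rad14 alterations exposed to compound.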

[10] = NCI Yeast Anticancer Drug Screen. Data for the bub3 strain (AID 167); details: S. cerevisiae bub3 mutant strain, stronger effect = higher value
Summary of the method: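 Compounds were applied to a genetically altered yeast strain carrying a cell-cycle control defect. Growth inhibition was scored against vehicle-treated controls.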

[11] = NCI Yeast Anticancer Drug Screen. Data for the wt2 strain (AID 169);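 note: 0% = growth of vehicle-treated yeast cultures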; details: S. cerevisiae wt2 strain growth inhibition, stronger effect = higher value
Summary of the method: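 Against vehicle-treated controls, the growth of yeast exposed to each compound was compared, and the inhibition was recorded.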

[12] = NCI Yeast Anticancer Drug Screen. Data for the mlh1 strain (AID 171);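 note: 0% = growth of vehicle-treated control cultures of the same strain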; details: S. cerevisiae mlh1 strain growth inhibition, stronger effect = higher value
Summary of the method: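 Measured: yeast growth. Reference: vehicle-treated controls. Organism: strain with a defined alteration affecting DNA damage repair or cell cycle control, treated with compound.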

[13] = NCI Yeast Anticancer Drug Screen. Data for the sgs1 strain (AID 173);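 note: 0% = growth of vehicle-only control cultures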; details: S. cerevisiae sgs1 mutant, stronger effect = higher value
Summary of the method: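 Each compound was added to cultures of the altered yeast strain. Growth was recorded, and inhibition was derived by comparison with vehicle controls.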

[14] = NCI Yeast Anticancer Drug Screen. Data for the mlh1 rad18 strain (AID 175); details: S. cerevisiae mlh1 rad18 strain growth inhibition, stronger effect = higher value
Summary of the method: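 Genetically defined yeast (DNA repair-deficient) exposed to compounds; growth inhibition determined relative to vehicle.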

[15] = NCI Yeast Anticancer Drug Screen. Data for the rad18 strain (AID 177); details: S. cerevisiae rad18 mutant growth inhibition, stronger effect = higher value
Summary of the method: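 Vehicle-treated cultures served as the baseline for scoring compound-induced growth inhibition in DNA-repair-mutant yeast.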

[16] = NCI Yeast Anticancer Drug Screen. Data for the mgt1 strain (AID 153); details: S. cerevisiae mgt1 mutant growth inhibition, stronger effect = higher value
Summary of the method: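 Vehicle-normalized growth inhibition is determined in mgt1 yeast, a strain selected for a defined alteration in DNA repair or cell cycle control.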

[17] = at 5.0 µM (retest, dose inferred, filed as 0.5)
[18] = at 50.0 µM (retest, dose inferred, filed as 5.0)

Measured: growth inhibition

Cc1cc(CO)c(O)c(CNCc2cc(C)cc(CO)c2O)c1
inactive: [1]; at 1.2 µM 4% | [1]; at 3.7 µM 8% | [1]; at 11.0 µM 14% | [1]; at 33.0 µM 22% | [2]; at 1.2 µM 24% | [2]; at 3.7 µM 15% | [2]; at 11.0 µM 25% | [2]; at 33.0 µM 38% | [3]; at 1.2 µM -24% | [3]; at 3.7 µM -23% | [3]; at 11.0 µM -33% | [3]; at 33.0 µM -29% | [3]; at 100.0 µM -13% | [4]; at 1.2 µM 2% | [4]; at 3.7 µM 7% | [4]; [17] -25% | [4]; at 11.0 µM 2% | [4]; at 33.0 µM 19% | [5]; at 1.2 µM -14% | [5]; at 3.7 µM -7% | [5]; [17] -32% | [5]; at 11.0 µM -27% | [5]; at 33.0 µM -18% | [5]; [18] 42% | [6]; at 1.2 µM -16% | [6]; at 3.7 µM -29% | [6]; at 11.0 µM -42% | [6]; at 33.0 µM 35% | [7]; [17] -2% | [7]; [18] 22% | [8]; at 1.2 µM -10% | [8]; at 3.7 µM -24% | [8]; at 11.0 µM -25% | [8]; at 33.0 µM -14% | [9]; [17] -17% | [9]; [18] 48% | [10]; at 1.2 µM -14% | [10]; at 3.7 µM -6% | [10]; [17] -21% | [10]; at 11.0 µM -13% | [10]; at 33.0 µM -13% | [10]; [18] 52% | [10]; at 50.0 µM 68.8% | [11]; at 1.2 µM -8% | [11]; at 3.7 µM -11% | [11]; at 11.0 µM -12% | [11]; at 33.0 µM -8% | [12]; at 1.2 µM -27% | [12]; at 3.7 µM -30% | [12]; at 11.0 µM -13% | [12]; at 33.0 µM -7% | [13]; at 1.2 µM 3% | [13]; at 3.7 µM 8% | [13]; at 11.0 µM 9% | [13]; at 33.0 µM 40% | [14]; [17] 17% | [15]; at 1.2 µM 1% | [15]; at 3.7 µM -6% | [15]; at 11.0 µM -4% | [15]; at 33.0 µM 4%
active: [1]; at 100.0 µM 98% | [2]; at 100.0 µM 98% | [4]; [18] 88% | [4]; at 50.0 µM 89.5% | [4]; at 100.0 µM 98% | [5]; at 50.0 µM 77.2% | [5]; at 100.0 µM 98% | [6]; at 100.0 µM 97% | [7]; at 50.0 µM 90.6% | [8]; at 100.0 µM 98% | [9]; at 50.0 µM 72% | [10]; at 100.0 µM 98% | [11]; at 100.0 µM 98% | [12]; at 100.0 µM 98% | [13]; at 100.0 µM 99% | [14]; [18] 96% | [14]; at 50.0 µM 74.3% | [15]; at 100.0 µM 98%

COCCOC(=O)CCn1cc(F)c(=O)[nH]c1=O
inactive: [1]; at 1.2 µM -1% | [1]; at 3.7 µM -1% | [1]; at 11.0 µM 11% | [1]; at 33.0 µM 31% | [1]; at 100.0 µM 62% | [2]; at 1.2 µM 0% | [2]; at 3.7 µM 3% | [2]; at 11.0 µM 7% | [2]; at 33.0 µM 12% | [2]; at 100.0 µM 23% | [3]; at 1.2 µM -3% | [3]; at 3.7 µM 3% | [3]; at 11.0 µM 27% | [3]; at 33.0 µM 67% | [16]; at 1.2 µM -1% | [16]; at 3.7 µM 7% | [16]; at 11.0 µM 16% | [16]; at 33.0 µM 48% | [5]; at 1.2 µM -1% | [5]; at 3.7 µM 3% | [5]; [17] 5% | [5]; at 11.0 µM 13% | [5]; at 33.0 µM 48% | [6]; at 1.2 µM -3% | [6]; at 3.7 µM 0% | [6]; at 11.0 µM 7% | [6]; at 33.0 µM 14% | [6]; at 100.0 µM 34% | [7]; [17] 27% | [8]; at 1.2 µM 0% | [8]; at 3.7 µM 4% | [8]; at 11.0 µM 6% | [8]; at 33.0 µM 15% | [8]; at 100.0 µM 19% | [9]; [17] 22% | [9]; [18] 40% | [9]; at 50.0 µM 36.8% | [10]; at 1.2 µM 0% | [10]; at 3.7 µM 3% | [10]; [17] -8% | [10]; at 11.0 µM 7% | [10]; at 33.0 µM 5% | [10]; [18] 11% | [10]; at 50.0 µM 17.8% | [10]; at 100.0 µM 17% | [11]; at 1.2 µM -1% | [11]; at 3.7 µM 2% | [11]; at 11.0 µM 14% | [11]; at 33.0 µM 48% | [12]; at 1.2 µM 3% | [12]; at 3.7 µM 9% | [12]; at 11.0 µM 18% | [12]; at 33.0 µM 53% | [13]; at 1.2 µM 1% | [13]; at 3.7 µM 12% | [13]; at 11.0 µM 36% | [14]; [17] 13% | [14]; [18] 51% | [14]; at 50.0 µM 62.9% | [15]; at 1.2 µM 1% | [15]; at 3.7 µM 6% | [15]; at 11.0 µM 15% | [15]; at 33.0 µM 32% | [15]; at 100.0 µM 56%
active: [3]; at 100.0 µM 85% | [16]; at 100.0 µM 80% | [5]; [18] 78% | [5]; at 50.0 µM 83.5% | [5]; at 100.0 µM 83% | [7]; [18] 82% | [7]; at 50.0 µM 91.7% | [11]; at 100.0 µM 76% | [12]; at 100.0 µM 77% | [13]; at 33.0 µM 76% | [13]; at 100.0 µM 88%
